Compounds without any hit were thinned out: in the full panel of roughly 83,000, 20% have a hit.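 96-well plates, one dose, 48 hours. Percent growth reported; active if below 10.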
Assays:
Test in all cases: NCI-60 one-dose screen, 48 h (100 = growth as untreated, 0 = no growth, -100 = all killed)
SK-MEL-2 melanoma = test system: SK-MEL-2 melanoma
EKVX NSCLC = conditions: 10 µM unless noted
SN12C renal = test system: SN12C renal
UO-31 renal = test system: UO-31 renal
TK-10 renal = test system: TK-10 renal
ACHN renal = test system: ACHN renal
CAKI-1 renal = test system: CAKI-1 renal
A498 renal = test system: A498 renal
CCRF-CEM leukemia = conditions: 10 µM unless noted
MOLT-4 leukemia = test system: MOLT-4 leukemia
SR leukemia = conditions: 10 µM unless noted
RPMI-8226 leukemia = conditions: 10 µM unless noted
OVCAR-8 ovarian = test system: OVCAR-8 ovarian
OVCAR-5 ovarian = test system: OVCAR-5 ovarian
OVCAR-4 ovarian = test system: OVCAR-4 ovarian
SK-OV-3 ovarian = test system: SK-OV-3 ovarian
IGROV1 ovarian = test system: IGROV1 ovarian
OVCAR-3 ovarian = test system: OVCAR-3 ovarian
HS 578T breast = test system: HS 578T breast
NCI/ADR-RES ovarian = test system: NCI/ADR-RES ovarian

Measured: growth

COC(=O)c1nc(N)nc(C(=O)OC)c1C(=O)c1cccc2ccccc12
inactive: SK-MEL-2 melanoma; 10 µM unless noted 106% | EKVX NSCLC 103% | SN12C renal; 10 µM unless noted 99.5% | UO-31 renal; 10 µM unless noted 89.7% | TK-10 renal; 10 µM unless noted 97.5% | ACHN renal; 10 µM unless noted 106% | CAKI-1 renal; 10 µM unless noted 96.3% | A498 renal; 10 µM unless noted 105% | CCRF-CEM leukemia 101% | MOLT-4 leukemia; 10 µM unless noted 112% | SR leukemia 105% | RPMI-8226 leukemia 109% | OVCAR-8 ovarian; 10 µM unless noted 117% | OVCAR-5 ovarian; 10 µM unless noted 103% | OVCAR-4 ovarian; 10 µM unless noted 108% | SK-OV-3 ovarian; 10 µM unless noted 121% | IGROV1 ovarian; 10 µM unless noted 117% | OVCAR-3 ovarian; 10 µM unless noted 132% | HS 578T breast; 10 µM unless noted 108% | NCI/ADR-RES ovarian; 10 µM unless noted 103%

Cc1ccc(S(=O)(=O)n2ccnc2)cc1
inactive: SK-MEL-2 melanoma; 10 µM unless noted 96.7% | EKVX NSCLC 90.7% | SN12C renal; 10 µM unless noted 107% | UO-31 renal; 10 µM unless noted 89.9% | TK-10 renal; 10 µM unless noted 93% | ACHN renal; 10 µM unless noted 104% | CAKI-1 renal; 10 µM unless noted 75.3% | A498 renal; 10 µM unless noted 96.5% | CCRF-CEM leukemia 120% | MOLT-4 leukemia; 10 µM unless noted 138% | SR leukemia 140% | RPMI-8226 leukemia 100% | OVCAR-8 ovarian; 10 µM unless noted 100% | OVCAR-5 ovarian; 10 µM unless noted 102% | OVCAR-4 ovarian; 10 µM unless noted 102% | SK-OV-3 ovarian; 10 µM unless noted 123% | IGROV1 ovarian; 10 µM unless noted 75.5% | OVCAR-3 ovarian; 10 µM unless noted 101% | HS 578T breast; 10 µM unless noted 111%

CS/C(=C\c1ccc(C(=O)c2ccc(C)cc2)n1C)S(C)=O (stereo not drawn)
inactive: SK-MEL-2 melanoma; 10 µM 98.8% | SK-MEL-2 melanoma; 100 µM 81.4% | SN12C renal; 10 µM 82% | SN12C renal; 100 µM 80.9% | UO-31 renal; 10 µM 92.2% | UO-31 renal; 100 µM 57.8% | TK-10 renal; 10 µM 108% | TK-10 renal; 100 µM 87% | ACHN renal; 10 µM 87.4% | ACHN renal; 100 µM 83.2% | CAKI-1 renal; 10 µM 75.5% | CAKI-1 renal; 100 µM 63.2% | A498 renal; 10 µM 108% | A498 renal; 100 µM 109% | CCRF-CEM leukemia 72.5% [100 µM] | MOLT-4 leukemia; 10 µM 93.9% | MOLT-4 leukemia; 100 µM 66.8% | SR leukemia 30.9% [100 µM] | OVCAR-8 ovarian; 10 µM 91% | OVCAR-8 ovarian; 100 µM 82.3% | OVCAR-5 ovarian; 10 µM 105% | OVCAR-5 ovarian; 100 µM 102% | OVCAR-4 ovarian; 10 µM 89% | OVCAR-4 ovarian; 100 µM 69.2% | SK-OV-3 ovarian; 10 µM 103% | SK-OV-3 ovarian; 100 µM 87.6% | IGROV1 ovarian; 10 µM 93.2% | IGROV1 ovarian; 100 µM 82.9% | OVCAR-3 ovarian; 10 µM 114% | OVCAR-3 ovarian; 100 µM 69% | HS 578T breast; 10 µM 91.2% | HS 578T breast; 100 µM 90.6% | NCI/ADR-RES ovarian; 10 µM 76.8% | NCI/ADR-RES ovarian; 100 µM 52.7%

Reference: PubChem BioAssay (NCI)
